According to PubChem BioAssay AID1259313 (Sanford-Burnham Center for Chemical Genomics, 2017):
Hit rate of the full screen: of about 340,000 compounds, about 8,500 (2.5%) were called active.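 The calls were made as follows: active = melting temperature shift of at least 10% of the positive control shift, at one fixed dose; inactive = the rest.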 What follows is part of a selection rich in actives, with near analogues and random picks from the rest.

These molecules were tested on Glutamate receptor ionotropic, NMDA 3A (GRIN3A) ligand-binding domain (assay: NR3A LBD thermal stabilization by compounds – biophysical, differential scanning fluorimetry, uHTS, primary screen (AID 1259313)). Settings: at 25 µM, hits give high values, 0% = protein alone, 100% = glycine-bound protein.

| Structure (SMILES) | Tm shift relative to glycine control |
| --- | --- |
| O=C(CSc1ncn[nH]1)Nc1nc(-c2cccc([N+](=O)[O-])c2)cs1 | -2.42% (inactive) |
| CCOc1cc(NS(=O)(=O)c2ccc(OC)cc2)c(OCC)cc1NC(C)=O | 1.23% (inactive) |
| Cc1ccc(Br)c(NS(=O)(=O)c2cccc(C(=O)N3CCNC(=O)C3)c2)c1 | -2.24% (inactive) |
| Cc1cc(Cl)c(S(=O)(=O)NCCC(=O)O)cc1OCC(N)=O | -2.09% (inactive) |
| O=C(N/N=C/c1cccc(O)c1)c1cc2c(ccc3ccccc32)o1 | 25.4% (active) |
| CNC(=O)C1CCN(S(=O)(=O)c2c(C)noc2/C=C/c2cccc(C)c2)CC1 | 1.97% (inactive) |
| Fc1ccc(NC(=S)N2CCc3[nH]c4ccccc4c3C2)cc1 | 13.3% (active) |
| Cc1cc2c(cc1C)[n+](C)cn2CC(O)COCC1CC=CCC1 (stereo not given) | 11.6% (active) |
| CC(=O)Nc1cccc(-c2csc(Nc3cccc(C)n3)n2)c1 | 11.8% (active) |
| Cc1ccc(Nc2nc(CSc3nnnn3-c3ccccc3)cc(=O)[nH]2)cc1 | 10.7% (active) |
| CC(C)C[C@H](NC(=O)N1CCn2c1nc1ccccc12)C(=O)NC1CC1 | -0.74% (inactive) |
| C[C@H](NC(=O)C1CC(=O)N(c2ccc3c(c2)OCCO3)C1)C(=O)N1CCC(C(=O)O)CC1 (stereo not given in full) | -0.91% (inactive) |
| Cc1cccc(NC(=O)CCn2c(=O)oc3ccccc32)c1 | -0.8% (inactive) |
| O=C(Nc1cc(S(=O)(=O)N2CCOCC2)ccc1Cl)c1cc(=O)c2ccccc2o1 | 0.31% (inactive) |
| O=C(CSC1=NCCS1)Nc1nc(-c2ccccc2)cs1 | -5.63% (inactive) |
| CCn1c(=S)sc2c(=O)n(CC(=O)Nc3cccc(Br)c3)c(C)nc21 | 19% (active) |
| Cc1ccc(N2C(=O)C(CC(=O)Nc3cccc(F)c3)N(CCc3ccncc3)C2=O)cc1 (stereo not given) | 0.4% (inactive) |
| COC(=O)[C@H](Cc1ccccc1)NC(=O)Nc1ccc(S(N)(=O)=O)cc1 | -3.46% (inactive) |
| CCCCOP(=O)(c1ccc(N(C)C)cc1)C(O)c1cc(OC)ccc1OC (stereo not given) | -0.74% (inactive) |
| CCn1c(=S)[nH]c2cc(S(=O)(=O)N3CCOCC3)ccc21 | 2.56% (inactive) |
| COc1cccc(N2CC(C(=O)NCc3n[nH]c(=O)c4ccccc34)CC2=O)c1 (stereo not given) | -0.43% (inactive) |
| CCc1ccc2nc3sc(C(=O)Nc4nnc(CC)s4)c(N)c3cc2c1 | 2.24% (inactive) |
| O=C(O)c1ccccc1-c1ccccc1C(=O)Nc1ccccc1Br | -1.03% (inactive) |
| O=S(=O)(c1cccc(Cn2nnc(-c3ccc(F)cc3)n2)c1)N1CCOCC1 | 0.18% (inactive) |
| Oc1ccc(Br)cc1/C=N/Nc1ccccn1 | -22% (inactive) |
